# Data taken from the supplement of paper PMC6555819.
# Assays:
# Test in all cases: PBM binding z-score (relative to random genomic background probes); higher = stronger binding; sequences stand for … in GC…GCGATTGACAGCGTAGAATGAAGG
# [1] = test system: FXR:RXRa (NR concentration 270 nM, RXRa partner concentration 90 nM)
# Outline: (§1)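 Scanned fluorescence from custom Agilent 4×180K protein-binding microarrays was regression-normalized. Binding z-scores use random background probes as reference. Ligand-free nuclear receptor dimers were incubated on the arrays for 1 h and detected with antibodies against each partner (one per run).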
# [2] = test system: LXRa:RXRa (NR concentration 270 nM, RXRa partner concentration 90 nM)
# Outline: as §1
# [3] = test system: LXRa homodimer (NR concentration 270 nM)
# Outline: as §1
# [4] = test system: LXRb:RXRa (NR concentration 270 nM, RXRa partner concentration 90 nM)
# Outline: as §1
# [5] = test system: LXRb homodimer (NR concentration 270 nM)
# Outline: as §1
# [6] = test system: PPARa:RXRa (NR concentration 270 nM, RXRa partner concentration 90 nM)
# Outline: as §1
# [7] = test system: PPARg:RXRa (NR concentration 180 nM, RXRa partner concentration 90 nM)
# Outline: as §1
# [8] = test system: PPARg:RXRa 270nM:90nM, anti-RXR (NR concentration 270 nM, RXRa partner concentration 90 nM)
# Outline: as §1
# [9] = test system: PPARg:RXRa 30nM:10nM, anti-RXR (NR concentration 30 nM, RXRa partner concentration 10 nM)
# Outline: as §1
# [10] = test system: PPARg:RXRa 90nM:30nM, anti-RXR (NR concentration 90 nM, RXRa partner concentration 30 nM)
# Outline: as §1
# [11] = test system: PPARg:RXRa DBDmut IVT, anti-RXR (DBD mutation: RXRa K156A/R161A, NR concentration 270 nM, RXRa partner concentration 90 nM)
# Outline: as §1
# [12] = test system: PPARg:RXRa IVT, anti-PPARg (NR concentration 270 nM, RXRa partner concentration 90 nM)
# Outline: as §1
# [13] = test system: PPARg DBDmut:RXRa IVT, anti-PPARg (DBD mutation: PPARg1 K132A/R137A, NR concentration 270 nM, RXRa partner concentration 90 nM)
# Outline: as §1
# [14] = test system: PPARg DBDmut IVT, anti-PPARg (DBD mutation: PPARg1 K132A/R137A, NR concentration 270 nM)
# Outline: as §1
# [15] = test system: PPARg homodimer (NR concentration 180 nM)
# Outline: as §1
# [16] = test system: PXR:RXRa (NR concentration 270 nM, RXRa partner concentration 90 nM)
# Outline: as §1
# [17] = test system: PXR homodimer (NR concentration 270 nM)
# Outline: as §1
# [18] = test system: RARa:RXR (NR concentration 270 nM, RXRa partner concentration 90 nM)
# Outline: as §1
# [19] = test system: RARa homodimer (NR concentration 270 nM)
# Outline: as §1
# [20] = test system: RARb:RXRa (NR concentration 270 nM, RXRa partner concentration 90 nM)
# Outline: as §1
Sequence,PBM binding z-score [1],PBM binding z-score [2],PBM binding z-score [3],PBM binding z-score [4],PBM binding z-score [5],PBM binding z-score [6],PBM binding z-score [7],PBM binding z-score [8],PBM binding z-score [9],PBM binding z-score [10],PBM binding z-score [11],PBM binding z-score [12],PBM binding z-score [13],PBM binding z-score [14],PBM binding z-score [15],PBM binding z-score [16],PBM binding z-score [17],PBM binding z-score [18],PBM binding z-score [19],PBM binding z-score [20]
CCAGACAGGAGAGAAGGTAACTCAGCCTCGATTA,-0.282,-0.227,-0.0445,0.0989,0.0914,-0.133,0.348,-0.148,0.0221,-0.398,-0.43,-0.372,-0.415,-0.373,0.786,-0.0804,0.0829,-0.197,0.0212,-0.091
ACTAGTAGTTGACTTAGGGCAACCGATACGACGC,-0.211,-0.0231,-0.428,-0.351,-0.259,-0.00302,0.852,-0.176,-0.0859,-0.0744,-0.00679,0.335,0.301,0.391,-0.372,-0.0724,-0.195,0.555,0.281,0.593
AAAATGAGGTTACCAAAGATCAGGGAAACGCTTG,2.21,6.37,-0.0548,3.4,-0.136,3.71,3.49,3.24,1.2,2.53,4.97,4.33,2.73,0.928,0.63,1.71,0.241,2.47,-0.123,2.31
ACTAGCAGGCCAAGTTTGGTTCACTCAAACAAAG,-0.324,-0.317,-0.342,-0.0394,-0.539,0.158,-0.322,-0.162,-0.424,-0.301,0.651,0.311,0.0208,-0.415,-0.521,0.287,0.256,0.113,-0.755,0.54
CGAACTAGGTCATTGACTGGACAGTGAATAGTAA,4.77,2.75,0.235,1.83,-0.381,4.74,7.36,6.43,3.34,5.78,8.06,8.06,5.21,5.65,0.956,0.89,0.0623,1.78,0.262,3.52
GCTAGCAGGGCATTTGGGTCACTCAATGACGGGC,0.398,0.383,-0.133,0.541,-0.663,1.77,1.28,1.08,-0.197,0.478,2.42,3.14,0.0662,-0.844,0.341,1.06,0.171,1,-0.58,1.76
CAAACTAGGTCACAGACGTCAAAGTCCGTGCGTA,4.25,3.06,0.272,2.08,0.253,5.37,8.86,7.39,5.35,7.4,8.58,8.8,3,2.09,2.24,1.72,0.0509,2.65,0.354,4.08
CCGACTGGGGGAAGGTTACCATAACGCACAGCCA,0.719,1.05,0.199,2.11,2.85,1.71,1.63,2.33,0.95,1.37,0.717,2.1,0.867,1.69,0.69,0.63,0.357,0.802,0.511,1
CAAACTAGGTCAAGAGGTTAAAGTCCGCTTCCCG,5.05,4.32,2.01,3.13,0.567,5.3,8.91,7.27,5.14,7.16,8.33,8.39,1.58,0.849,2.66,3.48,0.622,4.85,1.25,4.47
CCTAGCAGTCCAATCTGGGTCACTCAAGGCTTGA,0.349,0.868,-0.0916,0.921,-0.342,2.91,1.73,2.01,-0.0165,1.64,3.55,4.58,-0.524,-0.84,0.738,1.04,-0.0331,1.58,-0.751,1.17
CGAACTAGGTCAAGGACAGTGTATCTCCGCACGC,3.62,2.36,0.431,1.57,-0.208,4.9,7.62,6.48,3.91,5.64,7.97,8.01,3.03,0.882,1.62,1.43,-0.0646,2.03,0.437,3.95
CCTCGGAGGAGAACAGGAGGTCAGAGCTGCCAGA,1.12,1.8,1.57,1.43,-0.244,1.87,0.262,0.0579,-0.552,-0.216,-0.418,0.248,-1.26,-1.78,1.58,1.87,0.761,2.19,0.495,1.95
TAGCCTAGGTCAGATCGTGCCAGTATACGCTATA,1.53,1.21,-0.412,1.06,0.00468,1.91,0.806,0.67,0.0687,0.244,0.562,1.66,0.149,-0.175,-0.159,0.82,-0.569,1.23,-0.542,3.18
TAGCCTAGGTAATGCGGGCCAGTATAGTGTCGGC,-1.49,-1.07,-0.66,-1.17,-1.38,-0.346,0.000474,-0.669,-0.676,-0.655,0.0726,0.795,-0.707,-0.721,-1.01,-0.858,-1.13,-0.925,-1.12,-0.447
